Screening results deposited in PubChem BioAssay by National Center for Advancing Translational Sciences (NCATS).
The list is not random: actives were taken first. Their share in the collection is about 2.4%.
Cruzain Triton: qHTS Assay for Promiscuous and Specific Inhibitors of Cruzain (with detergent) | Cruzipain (Trypanosoma cruzi), P25779 | purified cruzain, Z-FR-AMC fluorescence, 0.01% Triton | actives 0.43% (n = 200,000) | Potency, µM, for inactives: max response, negative = inhibition, hits mostly inhibitors;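 also: plate controls were neutral wells for no effect and buffer without enzyme for full effect; nearly all actives have a fitted effect of over 40% in size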
Target sequence (P25779 123-467 limits assumed): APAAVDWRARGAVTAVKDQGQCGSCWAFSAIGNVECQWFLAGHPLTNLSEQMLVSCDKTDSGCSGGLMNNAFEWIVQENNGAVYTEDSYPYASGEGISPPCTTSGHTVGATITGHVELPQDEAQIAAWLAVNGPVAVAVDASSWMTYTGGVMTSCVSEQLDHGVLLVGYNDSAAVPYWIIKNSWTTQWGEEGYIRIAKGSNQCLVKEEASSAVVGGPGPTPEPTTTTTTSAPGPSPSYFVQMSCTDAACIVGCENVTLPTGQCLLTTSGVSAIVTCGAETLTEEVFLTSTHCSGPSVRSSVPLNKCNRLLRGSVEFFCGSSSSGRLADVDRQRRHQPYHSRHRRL
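Cysteine protease activity tested under reducing, mildly acidic conditions (100 mM sodium acetate pH 5.5, 5 mM DTT) plus 0.01% Triton X-100. Cruzain 1.5 nM; substrate Z-FR-AMC 2 uM; 15 min compound preincubation at room temperature.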
Cruzain inh noDet: qHTS Assay for Promiscuous and Specific Inhibitors of Cruzain (without detergent); Cruzipain (Trypanosoma cruzi), P25779; actives 2.3% (n = 200,000); purified cruzain, Z-FR-AMC fluorescence, no detergent; Potency, µM, without a hit: max response, negative = inhibition, hits mostly inhibitors;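 also: plate controls were enzyme without inhibitor for no effect and buffer without enzyme for full effect; nearly all actives have a fitted effect of over 40% in size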
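Purified cruzain at 1.5 nM, pre-incubated 15 min with compound at room temperature in 100 mM sodium acetate pH 5.5, 5 mM DTT, 0.00005% Triton X-100. Reaction started with 2 uM Z-FR-AMC; AMC fluorescence increase over 60 s gives rate.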
* marks the source's active call; other numbers are inactive results; u = inconclusive; ! = not confirmed by another sample. Calls follow the shape of the dose curve; as a rule, active = well fitted curve in the direction sought with a large enough effect; inconclusive = small, poorly fitted or top-dose-only effect, or another doubt; inactive = no such curve, though single readings can be large; an effect the other way counts as inactive or inconclusive. Potency is read from the fitted curve at half-maximal effect.

SMILES	Cruzain Triton	Cruzain inh noDet
O=c1c2ccccc2nnn1CSc1nc2ccccc2c(=O)n1Cc1ccco1	-1.8%	10µM*
CC(CNC(=O)c1nnc(Cc2ccc(F)cc2)o1)c1ccccc1 (stereo not given)	-2.3%	-2.7%
CCOc1ccccc1NC(=O)Cn1c(=O)n(Cc2ccco2)c(=O)c2ccc(C(=O)NC3CCCC3)cc21	-2.4%	6.7%
COCCCn1c(=O)c2sccc2n2c(CCCC(=O)Nc3cccc(C(F)(F)F)c3)nnc12	-1.2%	u
COc1cc(C)ccc1OCCOc1cc(C)ccc1Cl	-0.7%	20µM*
CCN(CC)C(=O)CSc1nc(-c2ccccc2F)nc2c1Cc1c(CO)cnc(C)c1O2	-5.0%	u
CCOc1ccc(-c2nnc(SCC(=O)Nc3cc(F)ccc3F)o2)cc1	-7.3%	10µM*
COc1ccc(CNC(=O)Cn2c(=O)c3cccn3c3ccccc32)cc1	-2.0%	31.6µM*
CC1CCc2sc(C(=O)Nc3nnc(SCc4ccc(F)cc4)s3)cc2C1 (stereo not given)	-9.7%	10µM*
CCOc1ccc(-c2nnc(SCC(=O)NCc3ccccc3)o2)cc1	-3.9%	-7.7%
COc1ccc(S(=O)(=O)N2CCN(c3ccccc3F)CC2)cc1-c1noc(C)n1	-4.0%	11.6%
COc1ccc(C)cc1NC(=O)CN1C(=O)CCc2cc(S(=O)(=O)N3CCOCC3)ccc21	-0.8%	u
COc1ccc(/C=C/C(=O)Nc2cc(S(=O)(=O)N3CCCCC3)ccc2N2CCCCC2)cc1OC	-2.5%	-27.5%
O=C1N=C(N2CCN(c3cccc4ccccc34)CC2)S/C1=C/c1cccs1	-9.8%	20µM*
O=C1OC(c2ccc(O)c(-c3ccccc3)c2)(c2ccc(O)c(-c3ccccc3)c2)c2c(Cl)c(Cl)c(Cl)c(Cl)c21	1.4%	-0.7%
COc1ccc(-c2c(C#N)c(SCC(=O)Nc3ccc(C)c(C)c3)nc(C)c2C(=O)Nc2ccc(Cl)cc2)cc1	0.7%	6.31µM*
O=C(Cn1cc(SCc2cccc(Cl)c2)c2ccccc21)N1CCCCCC1	-5.0%	-24.1%
Cc1nn(-c2ccccc2)c(N2CCCC2)c1/C=N/NC(=O)c1cc(-c2cccs2)nc2ccccc12	-4.7%	10µM*
COC(=O)c1ccc(C(NC(=O)OCc2ccccc2)/C(C)=C/[C@@H](C)C(=O)N2CCN(C)CC2)cc1 (stereo not given in full)	-3.9%	-4.6%
CC1(C)C(C(=O)O)N2C(=O)CC2S1(=O)=O (stereo not given)	1.3%	2.9%
COc1ccc2c(c1)c1c(c(=O)n(-c3ccccc3C)c(=O)n1CC(=O)Nc1c(C)cccc1C)n2C	0.9%	13.8%
CCOC(=O)c1c(-c2ccccc2)csc1NC(=O)c1cc(-c2ccc(F)cc2)on1	-2.0%	3.4%
O=C(NCCc1ccccc1)c1ccc(Cl)c([N+](=O)[O-])c1	-7.1%	-20.0%
COc1ccc(-c2cnc(C)o2)cc1S(=O)(=O)Nc1ccc(F)cc1F	-5.5%	-17.2%
CC(C)CC(=O)OCc1cc(=O)n2nc(C3CCCCC3)sc2n1	-2.7%	6.8%
SMILES	Cruzain Triton	Cruzain inh noDet
O=C1NC(=O)N(CCC2=CCCCC2)C(=O)/C1=C\c1cccs1	-2.9%	6.5%
CCOC(=O)N1CCN(C(=O)CS(=O)(=O)c2cn(Cc3ccccc3C)c3ccccc23)CC1	1.5%	-3.6%
Cc1ccc(S(=O)(=O)CCC(=O)OCC(=O)Nc2ncc(Cl)cc2Cl)cc1	-18.0%	-15.4%
O=C(CN1C(=O)COc2ccc(Cl)cc21)Nc1cccc(C(=O)O)c1	-1.1%	1.6%
Cc1nnc(SCC(=O)Nc2ccc(S(=O)(=O)N3CCCC3)cc2)n1N	2.5%	-5.6%
C/C(=N/NC(=O)c1ccc(Cl)s1)c1ccc(NC(=O)COc2ccc(Cl)cc2)cc1	-5.0%	20µM*
COc1cc2c(cc1OC)C(CCN)=NCC2	1.0%	4.8%
CCN(Cc1ccccc1)C(=O)C1CCN(S(=O)(=O)c2c(C)noc2/C=C/c2ccc(C)cc2)CC1	-2.2%	-0.7%
Cc1cc(C)cc(NS(=O)(=O)c2ccc3[nH]cc(C(=O)NCCc4ccccc4)c(=O)c3c2)c1	-1.6%	u
CCC(Oc1ccccc1)C(=O)Nc1ccc(-c2nnc(-c3ccco3)o2)cc1 (stereo not given)	-6.6%	8.8%
O=c1c2c3c(sc2ncn1Cc1ccc(F)cc1)CCC3	-1.5%	7.94µM*
O=C(NCc1cccc(Cl)c1)c1ccc(NC(=O)N2CCSc3ccccc32)cc1	-6.0%	u
CCc1cccc(CC)c1N(COC)C(=O)Cn1c(CC)nc2ccccc21	-4.2%	19.6%
Cc1cc2cc(C#N)c(NCCNC(=S)NCCCN3CCOCC3)nc2cc1C	25.1µM*	u
CCN(CC)C(=S)SCC(=O)Nc1nc(-c2ccccc2)c(-c2ccccc2)o1	-1.7%	31.6µM*
COc1cccc(NC(=S)NCCC(c2ccccc2)c2ccccc2)c1	-3.3%	-8.6%
Cc1cc(-c2ccc(Cl)cc2)n2nc(N)nc2n1	-10.2%	12.0%
Cc1ccc(S(=O)(=O)c2c(Nc3cc(F)ccc3F)sc(C(=O)c3ccc(F)cc3)c2N)cc1	-5.1%	3.16µM*
COc1ccccc1NS(=O)(=O)c1cccc(C(=O)N/N=C/c2ccc3c(c2)OCCO3)c1	-11.3%	u
O=C(NCc1ccccc1)c1ccc2nc(-c3ccco3)c(-c3ccco3)nc2c1	u	7.94µM*
COc1ccc2c(c1)Cc1sc(NC(=O)c3cccc(Br)c3)nc1-2	-2.3%	u
Cc1ccc(C)c(S(=O)(=O)c2nnn3c2nc(N2CCCCC2)c2sccc23)c1	-7.1%	u
N#Cc1c(N2CCCC(O)C2)nc(N)c2c(N)nc3c(c12)CC(=O)N3C12CC3CC(CC(C3)C1)C2 (stereo not given)	-15.1%	1.9%
O=C(C1=NN(c2ccccc2)C2C(=O)N(c3ccc(Cl)cc3)C(=O)C12)c1ccccc1 (stereo not given)	-1.9%	10µM*
Cc1ccc2c(CC(=O)N(Cc3ccc(N(C)C)cc3)Cc3ccco3)coc2c1C	-8.2%	-24.3%
SMILES	Cruzain Triton	Cruzain inh noDet
COc1ccc(N(CC(=O)Nc2ccc3c(c2)OCO3)S(=O)(=O)c2ccc(F)cc2)cc1	-5.2%	20µM*
CC(=O)[C@H](CC(C)C)NC(=O)[C@@H](CC(C)C)NC(=O)[C@H](CC(C)C)NC(=O)OCc1ccccc1	0.0035µM*	0.0126µM*
CCc1ccc2occ(CC(=O)Nc3ccc(OC)c(Cl)c3)c2c1	-7.2%	-9.1%
Cc1ccc(Nc2nc(-c3ccc(S(=O)(=O)N4CCCC4)cc3)cs2)cc1C	3.7%	12.6µM*
Cc1ccc(CNC(=O)c2nc(SCc3cccc(C)c3)ncc2Cl)cc1	-2.2%	-4.2%
COCC(=O)N1CCC2(CCN(Cc3ccccc3)CC2)CC1	3.9%	0.0%
O=c1c2c3c(sc2nnn1Cc1ccc(Br)cc1)CCCC3	-7.2%	-4.5%
CCOC(=O)c1cc2c(=O)n3ccccc3nc2n(Cc2ccco2)c1=NC(=O)c1c(F)cccc1Cl	-19.9%	4.5%
CS(=O)(=O)c1sc2nc(-c3cccs3)cc(-c3ccccc3)c2c1N	-17.8%	20µM*
CCc1ccc(C(=O)c2cn(CC(=O)Nc3cc(F)ccc3F)c3nc(C)ccc3c2=O)cc1	-3.1%	-10.0%
C/C(=N/Nc1nc(-c2ccc(Cl)cc2)cs1)c1cccs1	u	3.98µM*
CCNC(=O)c1ccc(NS(=O)(=O)c2ccccc2)cc1	3.7%	-5.8%
Cc1ccccc1NC(=O)Cn1nnc(S(=O)(=O)c2ccc(C(C)(C)C)cc2)c1N	-11.3%	7.94µM*
COc1ccc(-c2cc(C(=O)Nc3ccccc3SC)no2)cc1	4.5%	5.01µM*
